According to PubChem BioAssay:
Several values for one entry are separate records, joined by “and”; a condition that tells them apart may be missing. Equal values may be shown once. For some assays here: Entries with a potency or affinity are not part of this list. Activity calls are given as the source filed them.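 How the source made its calls, unless noted: active means thallium flux through the channel raised or lowered by more than 3 SD from vehicle-only wells, actives on both sides; inactive means the rest.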

Experiments:
[1] = signal quenchers or enhancers, Cy5 substrate/SSB – biochemical, NIH Clinical Collection, E. coli SSB, artefact control for HCV NS3 helicase inhibitor project (AID 743268; call rule not given here); settings: Cy5-oligo bound E. coli SSB, fluorescence interference
[2] = system: Hepatitis C virus NS3 helicase; assay: blockers of NS3h binding to DNA – biochemical, fluorescence polarization, NIH Clinical Collection, primary screen (AID 743270; call rule not given here); settings: NS3 helicase binding to Cy5-dT15 DNA, stronger effect = higher value, concentration not given here
[3] = target: Single-stranded DNA-binding protein (Escherichia coli (strain K12)) (UniProt P0AGE0); assay: SSB-ssDNA binding inhibitors – biochemical, fluorescence polarization, NIH Clinical Collection, counter-screen for HCV NS3 helicase inhibitor project (AID 743271; in the data active means inhibition above about 28%); settings: E. coli SSB-DNA binding, stronger effect = higher value, concentration not given here
[4] = compounds distorting NS3 helicase fluorescence signal – biochemical, NIH Clinical Collection, artefact control for HCV NS3 helicase inhibitor project (AID 743272; call rule not given here;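 further: HCV NS3 helicase with a Cy5 labelled single stranded DNA probe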); settings: fluorescence interference counterscreen, HCV NS3 helicase assay; stronger effect = lower value
[5] = growth inhibition, single agent or in combination, cell-based, chromothripsis tumors, cisplatin or BGB combos (AID 1671449; in the data active means inhibition above about 80%;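 further: cells exposed for 96 hours; 0% = vehicle DMSO and 100% = killing by high DMSO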); settings: LFS_MB_P medulloblastoma cells
[6] = growth inhibition, single agent and combos, cell-based, chromothripsis tumors, cisplatin or BGB combos (AID 1671450; in the data active means inhibition above about 80%;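 further: cells exposed to compound for four days; 0% = vehicle DMSO and 100% = cell killing by high DMSO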); settings: HDN33 neuroblastoma cells, stronger effect = higher value
[7] = growth inhibition, single agents and combos, HTB85, cell-based, BGB or cisplatin IC20 combos, synergistic combos for chromothripsis tumors (AID 1671453; in the data active means inhibition above about 80%;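 further: cells exposed for 96 hours before readout; 0% = vehicle DMSO and 100% = high DMSO killing control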); settings: HTB85 osteosarcoma cells, drug combinations, stronger effect = higher value
[8] = target: Calcium-activated potassium channel subunit alpha-1 (Homo sapiens) + Leucine-rich repeat-containing protein 26 (Homo sapiens) (UniProt Q12791+Q2I0M4); assay: BK channel mutant inhibitors and activators – cell-based, U2OS BacMam, thallium flux, beta subunits, selectivity assay, profiling panel (AID 1259406); settings: U2OS BacMam BK variants, F380Y/Slo1WT/gamma1, at 30 µM;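 further: initial slope of Thallos dye fluorescence rise after thallium is added; log ratio against the mean of 0.3% DMSO vehicle wells on the same plate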
R275C = assay: as above; settings: U2OS BacMam BK variants, at 30 µM
R275C/beta1 = assay: as above; settings: U2OS BacMam BK variants, at 30 µM
R275C/beta2Delta = assay: as above; settings: U2OS BacMam BK variants, at 30 µM
R275C/beta4 = assay: as above; settings: U2OS BacMam BK variants, at 30 µM
R275C/Slo1WT/beta2 = assay: as above; settings: U2OS BacMam BK variants, at 30 µM
[9] = blockers of polyQ-driven CASP3 activation – cell-based (AID 1583); settings: polyglutamine-induced caspase-3 activation, cell assay; stronger effect = higher value;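 tested at 10 µM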
[10] = yeast 75Q aggregation reduction – 75Q-TubU reporter (AID 1593); settings: Yeast 75Q polyglutamine aggregation reporter
[11] = restoration of touch response, mutant HTT neurons – whole organism, C. elegans mechanosensory neurons, N-terminal huntingtin (AID 1599); settings: C. elegans polyQ-huntingtin mechanosensory neurons, stronger effect = higher value
[12] = blockers of cytochrome c efflux from mitochondria – biochemical, purified mitochondria (AID 1603); settings: stronger effect = lower value;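 further: mouse liver mitochondria challenged with calcium chloride; signal normalized to the plate average as 100%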
[13] = polyglutamine aggregate formation blockers (AID 1604); settings: polyglutamine-induced protein aggregation inhibition assay; stronger effect = higher value; tested at 2.5 µM
[14] = glutamate transport activators, MN-1 cells, MN-1 cell line (AID 1612); settings: MN-1 motor neuron cells, stronger effect = higher value;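 further: tested at 1 µM final; 0% = mean of DMSO vehicle wells on each plate; positive means more glutamate uptake than control and negative means less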
[15] = 75Q-TubH aggregate inhibition, S. cerevisiae, yeast (AID 1616); settings: S. cerevisiae 75Q-TubH polyglutamine aggregation suppression; stronger effect = higher value
[16] = at 0.5 µM, stronger effect = higher value
[17] = measured here: combination with BGB IC20, at 0.005 µM
[18] = measured here: combination with BGB IC40, at 0.005 µM
[19] = measured here: combination with BGB IC40, at 0.05 µM
[20] = measured here: combination with cisplatin, at 0.5 µM, stronger effect = higher value
[21] = measured here: combination with cisplatin, at 5 µM, stronger effect = higher value
[22] = measured here: with BGB IC20 combination, at 0.5 µM
[23] = measured here: with cisplatin IC20 combination, at 0.5 µM
[24] = measured here: with BGB IC20, at 0.5 µM
[25] = measured here: with BGB IC20, at 5 µM
[26] = measured here: with cisplatin IC20, at 0.5 µM
[27] = measured here: with cisplatin IC20, at 5 µM

Sequence of Calcium-activated potassium channel subunit alpha-1 (Homo sapiens) + Leucine-rich repeat-containing protein 26 (Homo sapiens) (Q2I0M4 whole entry, looked up, one chain of several): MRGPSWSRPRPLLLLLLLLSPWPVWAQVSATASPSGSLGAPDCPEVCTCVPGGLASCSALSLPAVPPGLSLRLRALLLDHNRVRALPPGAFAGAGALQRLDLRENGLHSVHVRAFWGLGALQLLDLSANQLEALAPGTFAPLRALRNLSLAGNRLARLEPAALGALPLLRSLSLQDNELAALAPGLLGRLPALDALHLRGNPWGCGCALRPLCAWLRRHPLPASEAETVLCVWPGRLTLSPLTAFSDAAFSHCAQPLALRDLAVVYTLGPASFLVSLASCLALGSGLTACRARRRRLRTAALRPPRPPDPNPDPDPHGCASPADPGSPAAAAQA

SMILES: O=C(O)CCCc1ccccc1
- fluorescence ratio [1]: 0.99 (inactive)
- inhibition [2]: -2.27% (inactive)
- inhibition [3]: 1.05% (inactive)
- fluorescence ratio [4]: 0.92 (inactive)
- inhibition [5, 16]: -32.4% (inactive)
- inhibition [5, 17]: -18.8%
- inhibition [5, 18]: -12.3%
- inhibition [5, 19]: -22.2%
- inhibition [5, 20]: -35%
- inhibition [5, 21]: -11.6%
- inhibition ([6]; BGB combo, at 5 µM): -16.9%
- inhibition ([6]; at 0.5 µM): -18.6% (inactive)
- inhibition ([6]; cisplatin combo, at 5 µM): 0.505%
- inhibition [6, 22]: -6.08%
- inhibition [6, 23]: -19.1%
- inhibition ([6]; single agent, at 5 µM): -3.58%
- inhibition ([7]; at 0.5 µM): -13.7% (inactive)
- inhibition [7, 24]: -24.4%
- inhibition [7, 25]: -45.4%
- inhibition [7, 26]: -14.6%
- inhibition [7, 27]: -12.8%
- inhibition ([7]; single agent, at 5 µM): -16.3%
- log fold change Tl+ flux [8]: 0.00509 (inactive)
- log fold change Tl+ flux (R275C): -0.048 (inactive)
- log fold change Tl+ flux (R275C/beta1): 0.0568 (inactive)
- log fold change Tl+ flux (R275C/beta2Delta): -0.0698 (inactive)
- log fold change Tl+ flux (R275C/beta4): 0.032 (inactive)
- log fold change Tl+ flux (R275C/Slo1WT/beta2): 0.0104 (inactive)

SMILES: CCCc1nc2c(C)cc(-c3nc4ccccc4n3C)cc2n1Cc1ccc(-c2ccccc2C(=O)O)cc1
- fluorescence ratio [1]: 1.02 (inactive)
- inhibition [2]: 17% (active)
- inhibition [3]: 16.8% (inactive)
- fluorescence ratio [4]: 1.04 (inactive)
- log fold change Tl+ flux [8]: 0.054 (inactive)
- log fold change Tl+ flux (R275C): -0.0814 (inactive)
- log fold change Tl+ flux (R275C/beta1): -0.0256 (inactive)
- log fold change Tl+ flux (R275C/beta2Delta): -0.00129 (inactive)
- log fold change Tl+ flux (R275C/beta4): 0.033 (inactive)
- log fold change Tl+ flux (R275C/Slo1WT/beta2): 0.0168 (inactive)

SMILES: CC1COc2c(N3CCN(C)CC3)c(F)cc3c(=O)c(C(=O)O)cn1c23 (centres undefined)
- inhibition [9]: 10.8%
- score [10]: 1.04
- rescue above control [11]: -6.02
- cytochrome c release ratio [12]: 1.57
- inhibition of aggregation [13]: 67.8%
- glutamate uptake change [14]: -4.74%
- aggregation suppression score [15]: 1.18
- fluorescence ratio [1]: 0.99 (inactive)
- inhibition [2]: -2.27% (inactive)
- inhibition [3]: 2.57% (inactive)
- fluorescence ratio [4]: 0.87 (inactive)
- inhibition [5, 16]: -15.2% (inactive) and -4.35% (inactive) and -7.1% (inactive)
- inhibition [5, 17]: -17.1% and -18.6% and 40.6%
- inhibition [5, 18]: -34.5% and 8.51% and 11.7%
- inhibition [5, 19]: -33.9% and 2.31% and 36%
- inhibition [5, 20]: -16.9% and 6.16% and -20.4%
- inhibition [5, 21]: -20.4% and -8.17% and -11.9%
- inhibition ([6]; BGB combo, at 5 µM): -21.1% and 5.47% and 15%
- inhibition ([6]; at 0.5 µM): -45.4% (inactive) and 10.2% (inactive) and 8.6% (inactive)
- inhibition ([6]; cisplatin combo, at 5 µM): -32.1% and -5.63% and 10.7%
- inhibition [6, 22]: -54.6% and 19.4% and 13%
- inhibition [6, 23]: -40.5% and 0.068% and 0.136%
- inhibition ([6]; single agent, at 5 µM): -44.6% and 1.17% and 11.7%
- inhibition ([7]; at 0.5 µM): -45.9% (inactive) and 3.58% (inactive) and -0.61% (inactive)
- inhibition [7, 24]: -68.8% and -8.08% and -9.45%
- inhibition [7, 25]: -49.9% and 8% and -6.03%
- inhibition [7, 26]: -39.2% and 5.61% and -11.8%
- inhibition [7, 27]: -30.4% and 7.76% and -5.54%
- inhibition ([7]; single agent, at 5 µM): -34.4% and -4.7% and 18.3%
- log fold change Tl+ flux [8]: 0.00974 (inactive)
- log fold change Tl+ flux (R275C): 0.0249 (inactive)
- log fold change Tl+ flux (R275C/beta1): -0.02 (inactive)
- log fold change Tl+ flux (R275C/beta2Delta): -0.03 (inactive)
- log fold change Tl+ flux (R275C/beta4): 0.0112 (inactive)
- log fold change Tl+ flux (R275C/Slo1WT/beta2): 0.0308 (inactive)

SMILES: Oc1c(Cl)cc(Cl)c2cccnc12
- inhibition [9]: 31.4%
- score [10]: -0.52
- cytochrome c release ratio [12]: 0.8
- inhibition of aggregation [13]: -25.9%
- glutamate uptake change [14]: -23%
- aggregation suppression score [15]: -0.164
- fluorescence ratio [1]: 1.02 (inactive)
- inhibition [2]: 2.27% (inactive)
- inhibition [3]: -0.48% (inactive)
- fluorescence ratio [4]: 0.95 (inactive)
- log fold change Tl+ flux [8]: 0.231 (active)
- log fold change Tl+ flux (R275C): 0.0996 (active)
- log fold change Tl+ flux (R275C/beta1): 0.249 (active)
- log fold change Tl+ flux (R275C/beta2Delta): 0.0748 (inactive)
- log fold change Tl+ flux (R275C/beta4): 0.422 (active)
- log fold change Tl+ flux (R275C/Slo1WT/beta2): 0.19 (active)

SMILES: COc1c(N2CCNC(C)C2)c(F)cc2c(=O)c(C(=O)O)cn(C3CC3)c12 (centres undefined)
- fluorescence ratio [1]: 1.05 (inactive)
- inhibition [2]: -8.64% (inactive)
- inhibition [3]: -6.58% (inactive)
- fluorescence ratio [4]: 1.01 (inactive)
- inhibition [5, 16]: -20.5% (inactive) and -4.2% (inactive)
- inhibition [5, 17]: 17.2% and 22.3%
- inhibition [5, 18]: 3.24% and -1.74%
- inhibition [5, 19]: -33% and 5.75%
- inhibition [5, 20]: -33.3% and -6.41%
- inhibition [5, 21]: -5.09% and 4.8%
- inhibition ([6]; BGB combo, at 5 µM): -39.9% and 9.99%
- inhibition ([6]; at 0.5 µM): -22% (inactive) and 8.9% (inactive)
- inhibition ([6]; cisplatin combo, at 5 µM): -25.7% and 17.8%
- inhibition [6, 22]: -19.2% and 9.8%
- inhibition [6, 23]: -37.3% and 8.47%
- inhibition ([6]; single agent, at 5 µM): -2.12% and 5.9%
- inhibition ([7]; at 0.5 µM): -28.9% (inactive) and -4.45% (inactive)
- inhibition [7, 24]: -22.5% and -1.96%
- inhibition [7, 25]: -17.3% and -16.7%
- inhibition [7, 26]: -35.1% and -12%
- inhibition [7, 27]: -18.3% and -5.81%
- inhibition ([7]; single agent, at 5 µM): 17.7% and -9.93%
- log fold change Tl+ flux [8]: 0.0449 (inactive)
- log fold change Tl+ flux (R275C): -0.0278 (inactive)
- log fold change Tl+ flux (R275C/beta1): 0.0168 (inactive)
- log fold change Tl+ flux (R275C/beta2Delta): 0.00178 (inactive)
- log fold change Tl+ flux (R275C/beta4): -0.00176 (inactive)
- log fold change Tl+ flux (R275C/Slo1WT/beta2): 0.05 (inactive)

SMILES: O=C(C1CCCCC1)N1CC(=O)N2CCc3ccccc3C2C1 (centres undefined)
- inhibition [9]: 2.42%
- score [10]: 0.82
- rescue above control [11]: -8.41
- cytochrome c release ratio [12]: 0.99
- inhibition of aggregation [13]: 65.4%
- glutamate uptake change [14]: 7.89%
- aggregation suppression score [15]: 0.607
- fluorescence ratio [1]: 0.91 (inactive)
- inhibition [2]: -5.91% (inactive)
- inhibition [3]: -2% (inactive)
- fluorescence ratio [4]: 0.91 (inactive)
- log fold change Tl+ flux [8]: -0.00263 (inactive)
- log fold change Tl+ flux (R275C): -0.0164 (inactive)
- log fold change Tl+ flux (R275C/beta1): 0.0419 (inactive)
- log fold change Tl+ flux (R275C/beta2Delta): -0.0208 (inactive)
- log fold change Tl+ flux (R275C/beta4): 0.0526 (inactive)
- log fold change Tl+ flux (R275C/Slo1WT/beta2): 0.0259 (inactive)
